Pol kappa inh: DNA polymerase kappa (human) inhibition; Q9UBT6; purified Pol kappa, fluorescent DNA synthesis assay, 10 min; Potency, µM (titrated, usually from 107 µM), without a hit: at the top dose activity, negative = inhibition, usual class: inhibitors; actives 0.53% (n = 400,000); AID 588579; further: on the % scale 0 is the no-effect control and ±100 the full control effect
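Kinetic fluorescence screen: compound preincubated 15 min RT with 10 nM enzyme; 50 nM substrate (final) initiates; reads at 0/10 min.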
L3MBTL1 block: blocks human L3MBTL1; Q9Y468; actives 0.66% (n = 230,000); AID 485360; Potency, µM (series often up to 57.1 µM), inactives show top-dose activity, negative = inhibition, usual class: inhibitors; AlphaScreen L3MBTL1–H3K9me1 peptide binding; further: on the % scale 0 is the no-effect control and ±100 the full control effect; nearly all actives have a fitted effect of over 60% in size
Target sequence (Q9Y468 whole entry, looked up): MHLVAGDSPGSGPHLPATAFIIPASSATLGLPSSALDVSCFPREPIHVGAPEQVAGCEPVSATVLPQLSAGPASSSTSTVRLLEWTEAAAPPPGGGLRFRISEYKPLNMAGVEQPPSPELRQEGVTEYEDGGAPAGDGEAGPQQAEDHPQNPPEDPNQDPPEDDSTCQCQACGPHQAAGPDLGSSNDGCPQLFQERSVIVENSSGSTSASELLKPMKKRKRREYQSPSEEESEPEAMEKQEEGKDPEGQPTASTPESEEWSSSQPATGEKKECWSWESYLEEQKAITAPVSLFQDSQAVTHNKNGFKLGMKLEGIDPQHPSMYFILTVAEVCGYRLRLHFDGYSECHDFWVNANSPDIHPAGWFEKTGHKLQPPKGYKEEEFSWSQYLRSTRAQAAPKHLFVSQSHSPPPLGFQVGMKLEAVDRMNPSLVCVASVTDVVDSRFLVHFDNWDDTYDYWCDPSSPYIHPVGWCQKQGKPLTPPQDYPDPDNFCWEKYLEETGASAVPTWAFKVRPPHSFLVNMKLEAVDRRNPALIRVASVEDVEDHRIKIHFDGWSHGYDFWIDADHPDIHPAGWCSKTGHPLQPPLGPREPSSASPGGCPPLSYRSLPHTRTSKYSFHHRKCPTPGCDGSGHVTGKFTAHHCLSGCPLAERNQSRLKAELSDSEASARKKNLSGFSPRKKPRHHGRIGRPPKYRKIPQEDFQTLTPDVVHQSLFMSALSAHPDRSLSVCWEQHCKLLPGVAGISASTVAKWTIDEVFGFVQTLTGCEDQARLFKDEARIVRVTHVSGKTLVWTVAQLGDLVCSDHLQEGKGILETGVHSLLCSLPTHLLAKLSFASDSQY
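AlphaScreen proximity signal between nickel-chelate acceptor and streptavidin donor beads (final 10 ug/mL) reports binding of 50 nM L3MBTL1 to 75 nM biotin-H3 K9me1 peptide; complex incubated with compounds 30 min at room temperature; cefsulodin titration as control.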
POLI inh: DNA polymerase iota (human) inhibition | actives 1% (n = 390,000) | Pol iota fluorescent replication assay, 10 min | Q9UNA4 | AID 588590 | Potency, µM (highest dose often 115 µM), without a hit: at the highest dose activity, negative = inhibition, actives largely listed as inhibitors
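Pol iota at 10 nM preincubated 15 min with compounds at room temperature; reaction started with fluorescent substrate, 50 nM final. Fluorescence read kinetically at 0 and 10 min; buffer-only wells as negative control.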
POLB inh: DNA polymerase beta (human) inhibition; Pol beta primer extension/strand displacement, fluorescence kinetic; Potency, µM (top dose mostly 114 µM), inactives show at the top dose activity change, negative = inhibition, most hits filed as inhibitors; actives 1.3% (n = 340,000); AID 485314; further: on the % scale 0 is the no-effect control and ±100 the full control effect
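Preincubation: enzyme (10 nM) with compound, 15 min, RT. Reaction: substrate added to 50 nM final. Reads: 0 and 10 min. Analysis: normalized, Hill fit.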
POLH inh: blocks human DNA polymerase eta activity; Q9Y253; AID 588591; Potency, µM (titrated, usually from 114 µM), without a hit: top-dose activity change, negative = inhibition, most hits filed as inhibitors; actives 1.2% (n = 390,000); recombinant Pol eta, fluorescent DNA replication assay; further: on the % scale 0 is the no-effect control and ±100 the full control effect
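Fluorescent replication assay: 50 nM final substrate added after a 15 min room-temperature compound preincubation with 10 nM enzyme. Signal taken at 0 min and again at 10 min.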
* hit, by the source's call; [ ] = another dose, or the depositor's remark. Hits are enriched below; roughly 2.4% of the tested compounds scored in any of these assays. The call rests on the fitted dose curve; in most records, active means well fitted curve in the direction sought with a large enough effect; inconclusive means small, poorly fitted or top-dose-only effect, or another doubt; inactive means no such curve, though single readings can be large; an effect the other way counts as inactive or inconclusive. Potency means the concentration at half of the fitted maximal effect.

`Nc1nc(NCCO)nc(NCC2CCCO2)c1[N+](=O)[O-]` (configuration not stated) gave Pol kappa inh -20%, L3MBTL1 block 4%, POLI inh 15%, POLB inh 22µM* and POLH inh -4%.
For O=S(=O)(c1ccccc1)N1CCC2(CCN(Cc3nccs3)CC2)CC1 the results were Pol kappa inh 13%[60.1 µM].
Nn1cnnc1N/N=C\c1ccc(-c2ccccc2[N+](=O)[O-])o1 was read as Pol kappa inh -8%, L3MBTL1 block -13%, POLI inh 2.8µM*, POLB inh -19% and POLH inh -7%.
CCOc1cc(/C=N/Nc2nnc(C)n2N)ccc1OC(C)=O was read as Pol kappa inh -25%, POLI inh 2.8µM*, POLB inh inconclusive and POLH inh -16%.
c1ccc(N2CCN(c3nc4ccccc4n4nnnc34)CC2)cc1 was read as Pol kappa inh -13%, L3MBTL1 block 3.5µM*, POLI inh 7%, POLB inh 2% and POLH inh -4%.
Screening Cc1[nH]n(-c2ccccc2)c(=O)c1C(c1ccc(C(=O)O)cc1)c1c(C)[nH]n(-c2ccccc2)c1=O returned Pol kappa inh -16%, L3MBTL1 block inconclusive, POLI inh 1.4µM*, POLB inh 11% and POLH inh -4%.
Screening Cc1ccc2c(c1)c(=O)c(S(=O)(=O)c1ccc(F)cc1)cn2CC(=O)Nc1ccc2c(c1)OCO2 returned Pol kappa inh -2%, POLI inh 33%, POLB inh 5% and POLH inh -10%.
Screening CC(C)CCN1C(=O)c2ccc(C(=O)Nc3ccc(Br)cc3C(=O)O)cc2C1=O returned Pol kappa inh -34%, L3MBTL1 block 4%, POLI inh inconclusive, POLB inh -3% and POLH inh 32µM*.
CCCc1cc(=O)[nH]c(SCC(=O)Nc2c(C)cccc2C)n1 was read as Pol kappa inh -5%, POLI inh inconclusive, POLB inh 1% and POLH inh -2%.
Cc1ccccc1CNC(=O)C1CCCN(c2nnc(-n3c(C)ccc3C)s2)C1 (configuration not stated) was read as Pol kappa inh -19%, POLI inh 16%, POLB inh -2% and POLH inh -18%.
For CC1CCN(C(=O)CN2C(=O)NC(C)(c3ccc4ccccc4c3)C2=O)CC1 (configuration not stated) the results were Pol kappa inh -19%, L3MBTL1 block -5%, POLI inh 11% and POLH inh -11%.
For COc1cccc(Oc2cc(NN3CCCCC3)c([N+](=O)[O-])cc2[N+](=O)[O-])c1OC the results were Pol kappa inh -20%, L3MBTL1 block inconclusive, POLI inh inconclusive, POLB inh 56µM* and POLH inh -11%.
For COc1ccc(CNC(=O)C[C@H]2C[C@H](C(=O)N3CCCCC3)[C@@]3(C)c4[nH]c5cc(-c6ccco6)ccc5c4CCN3C2=O)cc1OC the results were Pol kappa inh inconclusive, L3MBTL1 block inconclusive, POLI inh 40µM* and POLH inh -16%.
For OCc1cn(Cc2ccc(O)c3ncccc23)cn1 the results were L3MBTL1 block 7.1µM*.
For COc1ccc(Cn2c(C(=O)O)c(CNC3CCCCCC3)c3ccc(OC)cc32)cc1 the results were Pol kappa inh 4%, POLI inh -5%, POLB inh -1% and POLH inh -13%.
For COc1cccc(NC(=O)Cn2c(=O)n(CCc3cccc(C)c3)c(=O)c3ccccc32)c1 the results were Pol kappa inh -27%, POLI inh 89µM*, POLB inh -16% and POLH inh -6%.
Screening Cc1ccc(-c2cc(C(=O)N/N=C/c3ccoc3)c3ccccc3n2)cc1 returned Pol kappa inh 14%, POLI inh -11%, POLB inh 17% and POLH inh -15%.
O=[N+]([O-])c1ccccc1-c1ccc(/C=N/n2cnnc2)o1 was read as Pol kappa inh -4%, L3MBTL1 block -2%, POLI inh -5%[58.9 µM], POLB inh 8% and POLH inh 5%.
For CCOC(=O)C1=C(O)/C(=C/c2cn(CC(=O)NCC3CCCO3)c3ccccc23)SC1=Nc1ccc(C)cc1 (configuration not stated) the results were Pol kappa inh -18%, POLI inh inconclusive and POLH inh 14µM*.
Cc1ccccc1NC(=O)C1CCN(C(=O)c2cnn(-c3ccccc3)c2-n2cccc2)CC1 was read as Pol kappa inh -5%, POLI inh 6%, POLB inh 44% and POLH inh -7%.
Screening Cc1c(N2C(=O)/C(=C/C3CC=CCC3)SC2=S)c(=O)n(-c2ccccc2)n1C (configuration not stated) returned Pol kappa inh -16%, POLI inh 18µM*, POLB inh -29% and POLH inh -2%.
Cc1cc(C)cc(NC2=C(N)C(=O)c3ccccc3C2=O)c1 was read as Pol kappa inh 5%[60.1 µM], POLI inh 7.9µM*, POLB inh -7% and POLH inh -8%.
For Cc1cccc(N=C2NC(=O)S/C2=C\c2ccco2)c1 the results were Pol kappa inh 79µM*, L3MBTL1 block inconclusive, POLI inh 35µM*, POLB inh inconclusive and POLH inh inconclusive.
c1ccc(-c2nn3c(Cn4nnc5ccccc54)nnc3s2)cc1 was read as Pol kappa inh 5%[60.1 µM], L3MBTL1 block -1%, POLI inh -17%, POLB inh -3% and POLH inh -13%.
`CN1C(=O)C(C)(C)c2cc(S(=O)(=O)N3CCN(c4ccc(F)cc4)CC3)ccc21` gave Pol kappa inh -5%, POLI inh 22%, POLB inh 17% and POLH inh -18%.
For NC1=NC(=O)/C(=C/c2cn(CCC(=O)O)nc2-c2ccc(F)cc2)S1 the results were Pol kappa inh -16%, L3MBTL1 block 8%, POLI inh 7%, POLB inh 24% and POLH inh inconclusive.
COc1cc(/C=C2/C(=N)N3C(=NC2=O)SN=C3S(=O)(=O)C(C)C)ccc1OC(=O)c1ccco1 was read as Pol kappa inh -14%, POLI inh inconclusive, POLB inh 1% and POLH inh 79µM*.
Cc1ccc(SCCNC(=O)CN(c2cccc(C)c2C)S(C)(=O)=O)cc1 was read as Pol kappa inh -25%, POLI inh 27%, POLB inh 3% and POLH inh inconclusive.
`CCCCn1c(SCC(=O)c2ccc(O)c(O)c2)nc2ccsc2c1=O` gave Pol kappa inh -22%, L3MBTL1 block -2%, POLI inh inconclusive, POLB inh inconclusive and POLH inh 8.9µM*.
For Cc1cc(NS(=O)(=O)c2ccc(NC(=O)c3ccc(Br)o3)cc2)nc(C)n1 the results were Pol kappa inh -21%, POLI inh inconclusive, POLB inh inconclusive and POLH inh 40µM*.
